Results filed as inconclusive are left out. A call without a number means that no potency is given here. Activity calls are given as the source filed them. Calls come from the whole dose curve. Numbered stars: 1 amine (or outer) side, 2 acyl side, 3 side chain; on linkers, the order of the positions; unused ones are H or OH. Square brackets hold non-standard residues; d marks the D form. Side chains are listed from the residue outwards. Peptide text beside a SMILES is read from it. * marks the point of attachment. Ethylenediamine = C(CN[*:2])N[*:1]; Hyp = O=C(O)[C@@H]1C[C@@H](O)CN1; Phg = N[C@H](C(=O)O)c1ccccc1; CO = O=C([*:1])[*:2]; Bn = c1ccc(C*)cc1

The assay in a line: Primary qHTS for inhibitors of SARS-S pseudo-typed particle cell entry (AID 1479145). Note: nearly all actives have a fitted effect of over 45% in size. The conditions noted are these: SARS-S pseudotyped particle cell entry, luciferase reporter; series mostly up to 57.1 µM.
Consider `C[C@H](NCCc1ccc(O)cc1)[C@H](O)c1ccc(O)cc1`, for which the Potency entry is “inactive”.
On to `CCOC(=O)[C@H](C)C[C@@H](Cc1ccc(-c2ccccc2)cc1)NC(=O)CCC(=O)O`, for which the Potency entry was “inactive”.
In the case of `C[N+]1(C)C2CC[C@H]1CC(OC(=O)C(O)c1ccccc1)C2` (some centres undefined), the Potency result was “inactive”.
Consider `CCC(=O)Oc1ccc2c(c1)CC[C@@H]1[C@H]2CC[C@]2(C)[C@@H](OC(=O)CC)CC[C@@H]12`, for which the Potency result was “inactive”.
As for `CCN1CCCC1CNC(=O)c1cc(S(=O)(=O)CC)ccc1OC` (centres undefined), the Potency entry is “inactive”.
Consider `CC(=O)O[C@]1(C(C)=O)CC[C@H]2[C@@H]3C[C@H](C)C4=CC(=O)C=C[C@]4(C)[C@@]3(F)[C@@H](O)C[C@@]21C`, for which the Potency entry is “inactive”.
The same measure, in the same setting: the value for `NCCCC[C@@H]1NC(=O)[C@@H](Cc2c[nH]c3ccccc23)NC(=O)[C@H](c2ccccc2)NC(=O)[C@@H]2C[C@@H](OC(=O)NCCN)CN2C(=O)[C@H](Cc2ccccc2)NC(=O)[C@H](Cc2ccc(OCc3ccccc3)cc2)NC1=O` (cyclo([Hyp]([CO-Ethylenediamine])[Phg][dW]KY(Bn)F)) was “inactive”; that for `CCCCOC(=O)C(=O)Nc1cccc(-c2nn[nH]n2)c1` was “inactive”; that for `CCCCC/C=C\C/C=C\C/C=C\CCCCC(=O)O` was “inactive”.
Same read-out and setting: the value for `Cc1ncc([N+](=O)[O-])n1CCOC(=O)c1ccccc1` was “inactive”; that for `CCOC(=O)COc1ccc2c(=O)cc(-c3ccccc3)oc2c1` was “inactive”; that for `NC(=O)[C@H]1O[C@@H](O)[C@H](O)[C@@H](O)[C@@H]1O` was “inactive”.
`C[C@@H]1CCC[C@H](C)N1NC(=O)c1ccc(Cl)c(S(N)(=O)=O)c1`: the Potency result is “inactive”.
Take `C=C[C@@H]1C[C@]1(NC(=O)[C@@H]1C[C@@H]2CN1C(=O)[C@H](C(C)(C)C)NC(=O)O[C@@H]1C[C@H]1CCCCCc1nc3ccc(OC)cc3nc1O2)C(=O)NS(=O)(=O)C1CC1`: the Potency entry was “inactive”.
The same measure, in the same setting: under `C=CC[N@@+]12CC[C@]34c5ccccc5N5/C=C6\C7N(/C=C(\C53)[C@@H](C[C@@H]41)/C(=C/CO)C2)c1ccccc1[C@@]71CC[N@@+]2(CC=C)C/C(=C\CO)[C@@H]6C[C@@H]12` (some centres undefined) stands “inactive”; under `CC(C)CN(C[C@@H](O)[C@H](Cc1ccccc1)NC(=O)O[C@H]1CCOC1)S(=O)(=O)c1ccc(N)cc1`, “inactive”; under `OC[C@H]1O[C@@H](O)[C@H](O)[C@@H](O)[C@@H]1O`, “inactive”.
With `CCCCCCCCCCCCCC(=O)OCC(COP(=O)([O-])OCC[N+](C)(C)C)OC(=O)CCCCCCCCCCCCC` (centres undefined), the Potency result was “inactive”.
As for `C[C@H]1C[C@@H]2[C@H]([C@@H](O)C[C@@]3(C)[C@H]2CC[C@]3(O)C(=O)COC(=O)CCC(=O)O)[C@@]2(C)C=CC(=O)C=C12`, the Potency result is “inactive”.
With `CC(C)(CO)C(O)C(=O)NCCCC(=O)O` (centres undefined), the Potency result was “inactive”.
As to `COC(F)(F)C(Cl)Cl`, the Potency entry is “inactive”.
For `C[N+](C)(C)CCOP(=O)([O-])OP(=O)(O)OC[C@H]1OC(n2ccc(N)nc2=O)[C@H](O)[C@@H]1O` (some centres undefined), the outcome was “inactive [at 0.573 µM]”.
Regarding `C[C@H]1O[C@]2(CS1)CN1CCC2CC1`, the Potency result was “inactive”.
The same measure, in the same setting: the value for `CCCCc1cc2c(=O)c(C(=O)OC)c[nH]c2cc1OCc1ccccc1` was “inactive”.
On to `O=C(Cn1c(=O)sc2ccc(Cl)cc21)N1CCN(CCO)CC1`, for which the Potency result was “inactive”.
With `CCCCCc1ccc(C)cc1O`, the Potency result is “inactive”.
Consider `CC1(C)S[C@@H]2[C@H](NC(=O)[C@H](N)c3ccccc3)C(=O)N2[C@H]1C(=O)OCOC(=O)[C@@H]1N2C(=O)C[C@H]2S(=O)(=O)C1(C)C`, for which the Potency result was “inactive”.
Same read-out and setting: under `O=[N+]([O-])c1ccc(/C=C/c2cccc(CO)n2)o1` stands “inactive”.
With `CN(C)CC(c1ccc(O)cc1)C1(O)CCCCC1` (centres undefined), the Potency entry was “inactive”.
`FC(F)OC(Cl)C(F)(F)F` (centres undefined): the Potency result was “inactive”.
As to `Cc1cc(Nc2ccccc2C(=O)O)ccc1Cl`, the Potency entry was “inactive”.
On to `CCCCCCCCCC(=O)OCCN1CCN(CC/C=C2/c3ccccc3Sc3ccc(Cl)cc32)CC1`, for which the Potency result was “inactive”.
Regarding `CC(=O)c1cc2cccc(OCC(O)CNC(C)C)c2o1` (centres undefined), the Potency entry was “inactive”.
`CC[C@H]1OC(=O)C[C@@H](OC(C)=O)[C@H](C)[C@@H](O[C@@H]2O[C@H](C)[C@@H](O[C@H]3C[C@@](C)(O)[C@@H](OC(=O)CC(C)C)[C@H](C)O3)[C@H](N(C)C)[C@H]2O)[C@@H](CC=O)C[C@@H](C)C(=O)/C=C/C(C)=C/[C@@H]1CO[C@@H]1O[C@H](C)[C@@H](O)[C@@H](OC)[C@H]1OC`: the Potency entry was “inactive”.
As to `CCC1(C)OC(=O)N(C)C1=O` (centres undefined), the Potency result is “inactive”.
For `CC=CC1=C(C(=O)O)N2C(=O)[C@@H](NC(=O)[C@H](N)c3ccc(O)cc3)[C@H]2SC1`, the Potency entry is “inactive”.
For the compound `O=C(N[C@H]1CCS[C@H]2CCC[C@@H](C(=O)O)N2C1=O)[C@@H](S)Cc1ccccc1`, the Potency result is “inactive”.
On to `Nc1nc2c(c(=O)[nH]1)N(C=O)C(CNc1ccc(C(=O)N[C@@H](CCC(=O)O)C(=O)O)cc1)CN2` (some centres undefined), for which the activity change, negative = inhibition was -33% [at 0.573 µM] (inactive).
On to `COCC1=C(C(=O)OC(C)OC(=O)OC(C)C)N2C(=O)[C@@H](NC(=O)/C(=N/OC)c3csc(N)n3)[C@H]2SC1` (some centres undefined), for which the Potency result is “inactive”.

For the origin of these results see PubChem BioAssay (NCATS).
